“And” between values parts separate entries of the source, which are not always exact repeats. Equal values may be shown once. The source made the active and inactive calls.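 Rule for the calls, unless noted: active = compounds whose cell count with miR-34 switched on is under 0.7 times the count with it off; inactive = the rest.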
Experiments:
[1] = Wnt pathway potentiators raising nuclear beta-catenin – imaging, WNT3A-conditioned medium, mouse C2C12, NPC library, primary screen (AID 1117326; in the data active = nuclear beta-catenin stimulation mostly above about 4.2%, no sharp cut-off; inactive = mostly below about 10%); settings: stronger effect = higher value
[2] = stimulators of insulin release from INS-1E, primary screen, cell-based, 5 mM glucose, NPC library (AID 1117329;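 active = compound raises insulin release from rat beta cells at 5 mM glucose, no numeric limit stated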); settings: rat INS-1E insulin secretion, at 10 µM, stronger effect = higher value
[3] = growth inhibition of GSK3B-pretreated HCT116 cells – cell-based, CellTiter-Glo, 0.2 to 20 µM (AID 1117336;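 active = compounds lowering colon cancer cell viability after pretreatment blocking the GSK3B kinase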); settings: HCT116 viability after GSK3B inhibitor, at 20 µM, stronger effect = higher value
[4] = inhibition of endothelial tube formation, primary screen, imaging, VEGF stimulated, CD31 staining, tube area, NPC library (AID 1117340;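 active = compound that reduces growth-factor-driven endothelial tube area in a mixed cell culture, no cutoff stated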); settings: VEGF-stimulated ADSC/ECFC co-culture, at 10 µM, stronger effect = higher value
[5] = GLP1 release stimulators, primary, NCI-H716, NPC library (AID 1117341;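 active = compound raises GLP1 secretion from the human gut endocrine cells, with no numeric limit stated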); settings: NCI-H716 cells, at 10 µM, stronger effect = higher value
[6] = HCT116 colon cancer cell growth inhibition, primary screen, CellTiter-Glo luminescence, NPC library (AID 1117342;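 active = compounds that lower survival of HCT116 colon cancer cells in the luminescence readout, no numeric limit stated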); settings: at 20 µM (top of the series)
[7] = reduced SW480 viability measured with CellTiter-Glo, NPC library, primary (AID 1117343;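 active = compounds that lower viability of the colon cancer cells in the luminescence readout, with no numeric limit stated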); settings: CellTiter-Glo luminescence; at 20 µM (top of the series) unless noted
[8] = NPC library primary testing for decreased DLD-1 cell viability via CellTiter-Glo (AID 1117346;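 active = compounds that lower survival of DLD-1 colon cancer cells in the luminescence readout, no cutoff given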); settings: DLD-1 viability, CellTiter-Glo luminescence; at 20 µM (top of the series)
[9] = EMT-state selective cytotoxicity in co-culture – imaging, PC-3E GFP, TEM4-18 mCherry, primary screen (AID 1345086;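 active = compounds killing one labelled cell type while sparing the other, by normalised counts and ratio limits, not self-fluorescent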;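 for all read-outs here: cells exposed to compound for 72 h before imaging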;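 for red/green cell ratio (normalised): normalised mesenchymal count divided by normalised epithelial count so high means epithelial killing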); settings: PC-3E GFP / TEM4-18 mCherry co-culture, imaging cell counts, at 1 µM; for red/green cell ratio (normalised): actives lie on both sides, counts scaled to control wells, 1 = unselective
[10] = viability loss with induced miR-34 in A549 – imaging, A549 dox-inducible miR-34, nuclei and caspase counts, primary screen (AID 1347080); settings: A549 miR-34 inducible, Hoechst nuclei count, 48 h
[11] = MELAS cybrid and Rieske KO viability enhancers – cell-based, MELAS cybrids, Rieske KO mouse fibroblasts, CellTiter-Glo, primary screen (AID 1508586;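 active = mean z-score across replicates of 1.96 or higher in either the MELAS or the Rieske mutant cell line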;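 note: z relative to plate mean and SD of compound and empty wells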); settings: low glucose
[12] = target: NAD(+) hydrolase SARM1 (Homo sapiens) (UniProt Q6SZW1); test: blocking NAD cleavage by SARM1 SAM-TIR – cell lysate, NAD-Glo luminescence (AID 1508614;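 active = compound whose remaining NAD level is above about 45 nM, limit read from the data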;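 note: higher remaining NAD means stronger inhibition of SARM1 NADase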); settings: SAM-TIR HEK293T lysate NADase, at 1 µM, stronger effect = higher value
[13] = P. berghei load reduction in hepatocytes – cell-based, HepG2, luciferase luminescence, HepG2 viability, primary screen (AID 624349; in the data active = parasite load remaining mostly below about 12%, no sharp cut-off; inactive = mostly above about 10%;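 note: 100% = mean of DMSO negative control wells on the same plate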); settings: P. berghei liver stage in HepG2, luciferase luminescence, concentration not given here; parasite load remaining: stronger effect = lower value; viability: measured here: HepG2 viability without parasites
[14] = compounds altering viability of human ES cells (AID 493140; call rule not given here;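 note: cells exposed to compounds for four days before counting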); settings: human embryonic stem cell survival screen; stronger effect = higher value
[15] = growth inhibition, single agent or in combination, cell-based, chromothripsis tumors, cisplatin or BGB combos (AID 1671449; in the data active = inhibition above about 80%;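 note: cells exposed for 96 hours; 0% = vehicle DMSO and 100% = killing by high DMSO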); settings: LFS_MB_P medulloblastoma cells
[16] = growth inhibition, single agent and combos, cell-based, chromothripsis tumors, cisplatin or BGB combos (AID 1671450; in the data active = inhibition above about 80%;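 note: cells exposed to compound for four days; 0% = vehicle DMSO and 100% = cell killing by high DMSO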); settings: HDN33 neuroblastoma cells, stronger effect = higher value
[17] = growth inhibition, single agents and combos, ICB984, cell-based, cisplatin or BGB combos, synergistic combos for chromothripsis tumors (AID 1671451; call rule not given here;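 note: cells exposed for 96 hours before readout; 0% = vehicle DMSO and 100% = killing by high DMSO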); settings: ICB984 medulloblastoma cells, drug combinations, stronger effect = higher value
[18] = growth inhibition, single agents and combos, HTB85, cell-based, BGB or cisplatin IC20 combos, synergistic combos for chromothripsis tumors (AID 1671453; in the data active = inhibition above about 80%;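 note: cells exposed for 96 hours before readout; 0% = vehicle DMSO and 100% = high DMSO killing control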); settings: HTB85 osteosarcoma cells, drug combinations, stronger effect = higher value
[19] = growth inhibition, MDA-MB-436, cell-based, BGB or cisplatin combos, synergistic combos for chromothripsis tumors (AID 1671458; call rule not given here;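 note: cells exposed for 96 hours; 0% = vehicle DMSO and 100% = killing by high DMSO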); settings: MDA-MB-436 breast carcinoma growth inhibition, drug combinations, stronger effect = higher value
[20] = measured here: epithelial PC-3E GFP cell survival
[21] = measured here: mesenchymal TEM4-18 mCherry cell survival
[22] = stronger effect = lower value, cell number ratio, induced over uninduced
[23] = measured here: relative caspase fold change +Dox/-Dox
[24] = measured here: total cells with miR-34 induction, stronger effect = lower value
[25] = measured here: total cells without miR-34 induction
[26] = MELAS cybrid survival, CellTiter-Glo 48 h, stronger effect = higher value
[27] = Rieske KO mouse fibroblast survival, CellTiter-Glo 72 h

Sequence of NAD(+) hydrolase SARM1 (Homo sapiens) (Q6SZW1 whole entry, looked up): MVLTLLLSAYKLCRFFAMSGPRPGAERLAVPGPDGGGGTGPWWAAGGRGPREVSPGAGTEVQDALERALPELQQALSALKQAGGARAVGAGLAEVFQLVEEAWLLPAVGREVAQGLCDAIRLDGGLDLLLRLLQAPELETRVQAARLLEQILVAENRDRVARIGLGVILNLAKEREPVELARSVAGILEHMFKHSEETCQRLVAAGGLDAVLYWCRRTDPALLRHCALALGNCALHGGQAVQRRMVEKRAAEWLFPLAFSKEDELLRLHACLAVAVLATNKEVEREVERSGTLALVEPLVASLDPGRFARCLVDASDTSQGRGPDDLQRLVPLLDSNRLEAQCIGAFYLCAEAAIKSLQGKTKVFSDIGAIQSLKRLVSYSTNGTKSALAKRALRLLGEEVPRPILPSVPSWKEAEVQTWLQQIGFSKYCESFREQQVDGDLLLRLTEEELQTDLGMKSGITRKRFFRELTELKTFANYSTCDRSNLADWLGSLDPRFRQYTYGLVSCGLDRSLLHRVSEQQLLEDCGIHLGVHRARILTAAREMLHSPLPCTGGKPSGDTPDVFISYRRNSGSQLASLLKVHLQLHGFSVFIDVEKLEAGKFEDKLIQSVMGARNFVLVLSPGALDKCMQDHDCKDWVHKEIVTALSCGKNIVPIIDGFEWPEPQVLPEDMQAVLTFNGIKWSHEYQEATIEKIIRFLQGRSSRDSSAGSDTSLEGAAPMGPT

## O=C1Cc2cc(CCN3CCN(c4nsc5ccccc45)CC3)c(Cl)cc2N1
[1]; at 10 µM
  nuclear beta-catenin stimulation: 0.7% (inactive)
[1]; stimulation, at 2 µM
  nuclear beta-catenin stimulation: 0.6%
[2]
  insulin secretion stimulation: 0.65% (inactive)
[3]
  viability decrease: 117% (active)
[4]
  tube area decrease: 22.4% (inactive)
[5]
  GLP1 secretion stimulation: 2.9% (inactive)
[6]
  inhibition of viability: 124% (active)
[7]
  viability decrease (inhibition): 91.1% (active)
[8]
  viability decrease (inhibition): 101% (active)
[9]
  red/green cell ratio (normalised): 0.94 (inactive)
[9]; [20]
  normalised cell number: 1.17
[9]; [21]
  normalised cell number: 1.1
[10]; [22]
  fold change: 0.799 (inactive) and 0.929 (inactive) and 0.946 (inactive)
[10]; [23]
  fold change: 1.72 and 0.693 and 2.86
[10]; [24]
  cell count: 4490 and 6730 and 8460
[10]; [25]
  cell count: 5620 and 7240 and 8940
[11]; [26]
  z-score: -0.541 (inactive) and 0.954 (inactive)
[11]; [27]
  z-score: 1.41 and -0.174
[12]
  remaining NAD: 10 nM (inactive)

## CCN(C)C(=O)Oc1cccc([C@H](C)N(C)C)c1
[13]
  parasite load remaining: 32.3% (inactive)
  viability: 99%
[1]; at 10 µM
  nuclear beta-catenin stimulation: -0.2% (inactive)
[1]; stimulation, at 2 µM
  nuclear beta-catenin stimulation: 0.4%
[2]
  insulin secretion stimulation: 6.4% (inactive)
[3]
  viability decrease: 5.7% (inactive)
[4]
  tube area decrease: -0.5% (inactive)
[5]
  GLP1 secretion stimulation: 2.5% (inactive)
[6]
  inhibition of viability: 25.9% (inactive)
[7]
  viability decrease (inhibition): 17.2% (inactive)
[8]
  viability decrease (inhibition): 0.2% (inactive)
[9]
  red/green cell ratio (normalised): 1.13 (inactive)
[9]; [20]
  normalised cell number: 1.24
[9]; [21]
  normalised cell number: 1.4
[10]; [22]
  fold change: 0.884 (inactive)
[10]; [23]
  fold change: 1.13
[10]; [24]
  cell count: 10100
[10]; [25]
  cell count: 11400
[11]; [26]
  z-score: -0.629 (inactive) and -0.546 (inactive)
[11]; [27]
  z-score: -0.737 and -0.15

## O=C(O)[C@H](O)[C@@H](O)[C@H](O[C@@H]1O[C@H](CO)[C@H](O)[C@H](O)[C@H]1O)[C@H](O)CO
[14]
  survival: 11.8 (inactive)
[13]
  parasite load remaining: 68% (inactive) and 86.7% (inactive)
  viability: 96.5% and 74.2%
[1]; at 10 µM
  nuclear beta-catenin stimulation: -1.5% (inactive)
[1]; stimulation, at 2 µM
  nuclear beta-catenin stimulation: -0.6%
[2]
  insulin secretion stimulation: 5.9% (inactive)
[3]
  viability decrease: 94.4% (active)
[4]
  tube area decrease: -14.9% (inactive)
[5]
  GLP1 secretion stimulation: -3.6% (inactive)
[6]
  inhibition of viability: 93% (active)
[7]
  viability decrease (inhibition): 94% (active)
[8]
  viability decrease (inhibition): 99.7% (active)
[9]
  red/green cell ratio (normalised): 1.06 (inactive)
[9]; [20]
  normalised cell number: 1.17
[9]; [21]
  normalised cell number: 1.23
[10]; [22]
  fold change: 0.847 (inactive)
[10]; [23]
  fold change: 1.47
[10]; [24]
  cell count: 8980
[10]; [25]
  cell count: 10600

## O=C(O)c1cc(=O)[nH]c(=O)[nH]1
[1]; at 10 µM
  nuclear beta-catenin stimulation: 2.7% (inactive)
[1]; stimulation, at 2 µM
  nuclear beta-catenin stimulation: 1.2%
[2]
  insulin secretion stimulation: -0.7% (inactive)
[3]
  viability decrease: 0.3% (inactive)
[4]
  tube area decrease: -4.9% (inactive)
[5]
  GLP1 secretion stimulation: 2.6% (inactive)
[6]
  inhibition of viability: 1.8% (inactive)
[7]
  viability decrease (inhibition): 18.7% (inactive)
[8]
  viability decrease (inhibition): 0.25% (inactive)
[9]
  red/green cell ratio (normalised): 0.81 (inactive)
[9]; [20]
  normalised cell number: 1.22
[9]; [21]
  normalised cell number: 0.99
[10]; [22]
  fold change: 0.909 (inactive) and 0.91 (inactive)
[10]; [23]
  fold change: 0.683 and 0.794
[10]; [24]
  cell count: 8860 and 8140
[10]; [25]
  cell count: 9750 and 8950
[11]; [26]
  z-score: -0.414 (inactive)
[11]; [27]
  z-score: -0.146
[12]
  remaining NAD: 10 nM (inactive)
[15]; at 0.5 µM, stronger effect = higher value
  inhibition: -14.8% (inactive) and 6.04% (inactive)
[15]; measured here: combination with BGB IC20, at 0.005 µM
  inhibition: -3.6% and -6.88%
[15]; measured here: combination with BGB IC40, at 0.005 µM
  inhibition: 28.3% and -31.4%
[15]; measured here: combination with BGB IC40, at 0.05 µM
  inhibition: -7.85% and -7.79%
[15]; measured here: combination with cisplatin, at 0.5 µM, stronger effect = higher value
  inhibition: -24.1% and -4.55%
[15]; measured here: combination with cisplatin, at 5 µM, stronger effect = higher value
  inhibition: -5.53% and -40.7%
[16]; BGB combo, at 5 µM
  inhibition: 13.5% and -51.1%
[16]; at 0.5 µM
  inhibition: 15.1% (inactive) and -24.6% (inactive)
[16]; cisplatin combo, at 5 µM
  inhibition: 14.4% and -17.2%
[16]; measured here: with BGB IC20 combination, at 0.5 µM
  inhibition: 10.5% and -14.2%
[16]; measured here: with cisplatin IC20 combination, at 0.5 µM
  inhibition: 24.7% and -33.5%
[16]; single agent, at 5 µM
  inhibition: 12.4% and -40.1%
[17]; BGB IC20 combo, at 0.005 µM
  inhibition: -7.3% and -18.5%
[17]; BGB IC40 combo, at 0.005 µM
  inhibition: -15.2% and -60.1%
[17]; BGB IC40 combo, at 0.05 µM
  inhibition: 9.75% and -38.4%
[17]; at 0.5 µM
  inhibition: 7.77% (inactive) and -27.4% (inactive)
[17]; cisplatin combo, at 0.05 µM
  inhibition: 9.75% and -43.9%
[17]; cisplatin combo, at 0.5 µM
  inhibition: -1.72% and -34.4%
[17]; cisplatin combo, at 5 µM
  inhibition: 27.1% and -45.2%
[17]; measured here: 5 uM single agent, at 5 µM
  inhibition: 8.32% and 10.3%
[18]; at 0.5 µM
  inhibition: 5.03% (inactive) and -15.1% (inactive)
[18]; measured here: with BGB IC20, at 0.5 µM
  inhibition: -2.41% and -19.2%
[18]; measured here: with BGB IC20, at 5 µM
  inhibition: 15.1% and -5.19%
[18]; measured here: with cisplatin IC20, at 0.5 µM
  inhibition: 6.2% and -21.8%
[18]; measured here: with cisplatin IC20, at 5 µM
  inhibition: 13% and -19.1%
[18]; single agent, at 5 µM
  inhibition: 16% and -13.4%
[19]; at 0.5 µM
  inhibition: 2.87% (inactive) and -29.1% (inactive)
[19]; measured here: BGB combination, at 0.5 µM
  inhibition: 7.16% and -31.6%
[19]; measured here: BGB combination, at 5 µM
  inhibition: 4.32% and -38.3%
[19]; measured here: cisplatin combination, at 0.5 µM
  inhibition: -8.53% and -32.8%
[19]; measured here: cisplatin combination, at 5 µM
  inhibition: 21.8% and -35.6%

Reference: PubChem BioAssay
